From PubChem BioAssay
Pf Dd2 inh – Plasmodium falciparum Dd2 growth inhibition; P. falciparum Dd2 growth, SYBR Green, 72 h; Potency, µM (titrated, usually from 28.9 µM), hits mostly inhibitors; 120,000 tested, 4.3% active; AID 1347417; active = well fitted inhibition curve with a large enough effect; note: nearly all actives have a fitted effect of over 65% in size
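Readout: SYBR Green fluorescence, 485 nm excitation, 535 nm emission, after ~16 h lysis at 37C. Before that, Dd2-infected red cells (2.5% hematocrit) grew 72 h with compound, 29 uM top final concentration.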
Numbers stand for hits; 0 = inactive; ! = not confirmed by another sample. Only a selection was taken, and hits are over-represented in it overall.

SMILES	Pf Dd2 inh
COc1ccc(-c2noc(-c3ccc(NC(C)c4ccccc4)c([N+](=O)[O-])c3)n2)cc1OC (stereo unspecified)	0
COCC1CN(C)CC12CCN(Cc1ccc(C)o1)CC2 (stereo unspecified)	0
CN(Cc1nccn1Cc1ccccc1)C(=O)CCc1ccc2c(c1)OCO2	0
CCc1ccccc1S(=O)(=O)Nc1cccn2nc(C(C)C)nc12	8.9µM
COCCOC1CN(C2CCN(Cc3ccc(F)c(F)c3)CC2)C12CCCCC2 (stereo unspecified)	2.5µM
CCCn1c(C)cnc1CCNC(=O)CCC1CCCC1	2.5µM
CC(=O)N1CCC(N2CCOC[C@H]2c2ncc(-c3ccc(S(C)(=O)=O)cc3)[nH]2)CC1	0
OC[C@H]1CCN(Cc2cn(-c3ccccc3)nc2-c2ccncc2)C[C@@H]1O	0
CN(C)CCNC(=O)c1ccc2c(c1)C1(CCCN(CC3CC3)C1)CN2C (stereo unspecified)	0
O=c1c2c(CO)c(-c3ccccc3)nn2ccn1Cc1ccccc1F	0
COCCN1CCC(N2CCN(S(=O)(=O)c3ccc(C)c(C)c3)CC2)C1=O (stereo unspecified)	0
Cc1ccc(S(=O)(=O)Cc2ccc(C(=O)N3CCN(c4cccc(C)c4C)CC3)o2)cc1	0
CCCCOc1ccc(-c2nn(-c3ccccc3)cc2C2NC(=O)NC(C)=C2C(=O)OC)cc1 (stereo unspecified)	0
COCC1CN(C)CC12CCN(Cc1ccncc1)CC2 (stereo unspecified)	0
CC(=O)Nc1ccc(CNC2(Cc3cc(CN(C)C)on3)COC2)cc1	0
COCCOC1CCOC2(CCN(C(=O)c3cc(-c4ccc(F)cc4)n[nH]3)CC2)C1 (stereo unspecified)	11µM
COc1cccc(C(=O)N2CCC3(C2)C(=O)N(CCc2ccccc2)c2ccccc23)c1 (stereo unspecified)	7.9µM
COc1cc2c(cc1CN1CCCC(CO)(CC=C(C)C)C1)OCCO2 (stereo unspecified)	7.9µM
Cc1ccc(-c2nc(-c3cccs3)c(-c3cccs3)[nH]2)cc1	0
CN1C[C@@H](NC(=O)Nc2ccc(F)cc2)C[C@H]1c1nc(-c2ccccn2)no1	0
Cc1ccc(C)c(Cn2c(=O)n(Cc3ccc4c(c3)OCO4)c(=O)c3oc4ccccc4c32)c1	0
COc1ccc(C(=O)Nc2ccc3nc(N4CCC(C)CC4)cc(C)c3c2)cc1	0
CC(=O)N1CCC(NC2(Cc3cc(COc4ccccc4)on3)COC2)CC1	0
Cc1cccc(S(=O)(=O)c2cn(C)c3cc(N4CCN(c5ccccc5)CC4)c(F)cc3c2=O)c1	0
CCc1nnc2ccc(NCc3ccccc3)nn12	6.3µM
SMILES	Pf Dd2 inh
O=C(CCC1CCCN(CC2=Cc3cc(Cl)ccc3OC2)C1)Nc1ccccc1F (stereo unspecified)	0
COc1ccccc1-c1nc(C(=O)NCc2cccnc2)n2ccncc12	10µM!
O=C(NC1CC(=O)N(c2ccccc2)C1)c1ccc(S(=O)(=O)N2CCOCC2)cc1 (stereo unspecified)	0
Cc1ccc2c(C)c(C(=O)N3C[C@@H](CN4CCC(O)CC4)[C@@H](CO)C3)oc2c1	0
CCc1nn(CC(=O)NCCCN2CCN(C)CC2)c(=O)c2cc3occc3n12	0
Cc1cc(Nc2ccccc2Cl)n2nc(-c3ccco3)nc2n1	0
CC(C)S(=O)(=O)N1CC[C@H]2C(=O)NCCCCCCN(Cc3ccncc3)[C@@H]2C1	0
Cc1cc(C)c(Cn2c(C3CC(=O)N(c4ccc(F)cc4)C3)nc3ccccc32)c(C)c1 (stereo unspecified)	0
O=C(Nc1ccc(-c2nnc3n2CCCC3)cc1)c1cc(F)ccc1F	0
CN1CCCN(C(=O)[C@H]2C[C@@](C)(C(=O)O)N(C)[C@H]2c2ccccc2Cl)CC1	0
Cc1nc2cc(N3CCC(C(=O)NCCC4=CCCCC4)CC3)cnc2nc1C	0
COC(=O)c1c(NC(=O)c2ccco2)c2cc(NC(C)CCn3cccn3)cnc2n1C (stereo unspecified)	0
COc1ccc(C(=O)N[C@@H]2CN(C(=O)Nc3ccc(OC(F)(F)F)cc3)CCC[C@H]2O)cc1	5µM
COc1ccc(S(=O)(=O)c2cn(Cc3ccccc3)c3cc(N4CCCC4)c(F)cc3c2=O)cc1	13µM
CCOC(=O)c1ccc(NC(=O)Cn2nc3c(cc2=O)CCCCC3)cc1	0
CCc1noc(-c2ccn3c(CNC(=O)c4ccncc4)nnc3c2)n1	0
CCOCc1nc(C2CCCN(C(=O)Nc3cccc(F)c3C)C2)no1 (stereo unspecified)	0
CCOC(=O)c1nc(Nc2ccccc2C)c2ccccc2n1	0
Clc1ccccc1C1Cn2cnc(-c3nc(-c4cccnc4)no3)c2CO1 (stereo unspecified)	4.5µM
COCC1CN(Cc2cccnc2)CC12CCNCC2 (stereo unspecified)	0
CC(C)c1nc(CN(C)C(=O)c2cc(COc3ccccc3)[nH]n2)no1	0
CCOC(=O)C1(Cc2ccc(F)cc2)CCCNC1 (stereo unspecified)	2.8µM
